Compound activity as filed in PubChem BioAssay.
The entries come from a sample that favours hits as a whole.
ALOX12 inh: inhibitors of human 12S-lipoxygenase ALOX12. P18054. purified 12hLO, xylenol orange hydroperoxide absorbance. Potency, µM (top dose mostly 108 µM), without a hit: at the top dose activity change, negative = inhibition, most hits filed as inhibitors. hit rate 1.1% among 580,000; also: potency is read from the fitted curve at half-maximal effect
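Hydroperoxide product was detected by ferrous iron/xylenol orange as the 573 to 405 nm absorbance ratio. Arachidonic acid at 40 uM (final) was turned over for 30 min at room temperature by 150 nM human 12hLO, pH 7.0 Hepes buffer, after 15 min compound preincubation.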
IL-1B inflam inh: inhibitors of inflammasome signaling (IL-1 beta secretion); THP-1 LPS/ATP IL-1B secretion, AlphaLISA, 16 h; active compounds read low; activity change, % at 57.5 µM; hit rate 4.7% among 360,000; in the data active = activity change below about -50%; inconclusive = mostly about -30% to -49%
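Secreted IL-1B measured by AlphaLISA bead assay after 16 h compound exposure of THP-1 cells; compounds (final up to 57.5 uM) added 1 h before LPS (250 ng/mL) and ATP (1.25 mM) stimulation; lower signal means less secretion.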
HT1080NT lethal: kills 2HG-producing HT-1080-NT fibrosarcoma cells; AID 686970; HT-1080-NT fibrosarcoma viability, CellTiter-Glo ATP luminescence, 48 h; hit rate 1.6% among 360,000; Potency, µM (highest dose often 46.1 µM), without a hit: top-dose activity, negative = less viability, most hits filed as cytotoxic;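 also: NT is the 2HG producing partner of a matched IDH1 knockdown line; potency is read from the fitted curve at half-maximal effect; 0% = DMSO-treated cells and -100% = media-only wells without cells; nearly all actives have a fitted effect of over 55% in size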
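Read-out is CellTiter-Glo luminescence after 10 minutes at room temperature, following 48 hours' compound treatment of HT-1080-NT cells (750 cells/well, RPMI, 5% FBS, 37 degrees C).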
TDP1 cell CPT: growth inhibition of DT40 Tdp1-/-;hTDP1 cells with camptothecin (screen for TDP1 inhibitors); chicken DT40 Tdp1-/-;hTDP1 cells + 20 nM CPT, ATP luminescence, 48 h; Potency, µM (highest dose often 46.2 µM), for inactives: top-dose activity change, negative = growth inhibition, actives largely listed as inhibitors; hit rate 12% among 420,000; also: potency is read from the fitted curve at half-maximal effect; nearly all actives have a fitted effect of over 55% in size
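Chicken DT40 Tdp1-/- cells complemented with human TDP1, 400 cells/well, exposed to compounds plus 20 nM camptothecin for at least 48 h at 37 C; viability read as ATP content by CellTiter-Glo luminescence.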
HT1080 IDH1KD tx: toxicity to HT-1080 IDH1 knockdown cells (counter line); Potency, µM (highest dose often 46.1 µM), inactives show at the top dose activity, negative = toxicity, most hits filed as cytotoxic; HT-1080 IDH1 knockdown viability, ATP luminescence, 48 h; hit rate 2% among 360,000;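 also: potency is read from the fitted curve at half-maximal effect; 0% = DMSO wells and -100% = cell-free medium wells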
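CellTiter-Glo luminescence after 48 h compound exposure at 37 degrees C of IDH1-knockdown HT-1080 cells in 5% FBS RPMI. %Activity scaled between DMSO wells and cell-free media wells, with curves fitted and assigned curve classes.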
TDP1 cell noCPT: qHTS for Inhibitors of human tyrosyl-DNA phosphodiesterase 1 (TDP1): qHTS in cells in absence of CPT | AID 686978, 2013 | DT40 Tdp1-/- hTDP1 cells, no CPT, ATP luminescence, 48 h | hit rate 15% among 420,000 | Potency, µM (doses to about 46.2 µM), inactives show top-dose activity change, negative = growth inhibition, usual class: inhibitors; also: potency is read from the fitted curve at half-maximal effect; nearly all actives have a fitted effect of over 55% in size
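Growth of hTDP1-complemented DT40 Tdp1-knockout cells is measured by ATP luminescence after at least 48 hr compound exposure at 37 °C, with DMSO substituting for the 20 nM CPT used in the parallel screen.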
* marks the source's active call; other numbers are inactive results; i = inactive; ? = inconclusive; nt = not tested or not shown; [ ] = remark or other dose. Unless noted, calls follow the shape of the dose curve; as a rule, active = well fitted curve in the direction sought with a large enough effect; inconclusive = small, poorly fitted or top-dose-only effect, or another doubt; inactive = no such curve, though single readings can be large; an effect the other way counts as inactive or inconclusive. Unless noted, % is scaled to controls: 0 for no effect and ±100 for the full control effect.

SMILES	ALOX12 inh	IL-1B inflam inh	HT1080NT lethal	TDP1 cell CPT	HT1080 IDH1KD tx	TDP1 cell noCPT
CNC(=O)/C=C/c1cccc([N+](=O)[O-])c1	-30%	nt	nt	nt	nt	nt
Oc1ccc(-c2csc(Nc3cccc4ccccc34)n2)cc1O	13µM*	5	-12%	0.92µM*	-4%	8.2µM*
CCOC(=O)c1cnc2ccc(C(=O)OC)cc2c1NCCCN1CCOCC1	-10%	-60*	-1%	?	13%	?
COc1ccc(-n2nnc(C(=O)NCc3cccs3)c2N)cc1OC	-11%	nt	nt	nt	nt	nt
O=Cc1ccc(O)c(Cl)c1	7%	nt	nt	nt	nt	nt
CCOc1cc(-c2nc(-c3ccc(-c4ccc(OC)cc4)nc3OC)no2)cc(OCC)c1OCC	2%	nt	nt	18µM*	nt	10µM*
COc1ccc(/C=C2/CCn3c2nc2cc(Cl)ccc2c3=O)cc1O	1.8µM*	nt	nt	nt	nt	nt
CC(C)c1ccc(/C=C2\SC(=O)N(CC(=O)NCCCn3ccnc3)C2=O)cc1	-10%	-1	-18%	?	0%	15µM*
Cc1cccc(Nc2nnc(SCc3cc(=O)n4cc(C)ccc4n3)s2)c1	-2%	-2	-11%	23µM*	-18%	23µM*
C(=C\c1ccccc1)/CN1CCN(C(c2cccc3ccccc23)c2nnnn2C2CCCC2)CC1 (stereo unspecified)	2%	?	?	21µM*	?	9.2µM*
Cc1ccc(Sc2cc(C)nc(-c3ccccn3)n2)cc1	62%	34	-8%	6.5µM*	?	10µM*
Clc1ccc(-c2csc(N3CCCCCC3)n2)cc1	0%	-16	3%	-8%	2%	-12%
O=C(N/N=C/c1cccc(C(F)(F)F)c1)c1cccs1	-9%	nt	nt	nt	nt	nt
CCOc1cc(CNc2ccc(OC)cc2)cc(Br)c1OCC(=O)NC(C)(C)C	-19%	?	?	?	0%	?
C=C1CCN([C@@H](CC(C)C)C(=O)NCc2ccc(Cl)cc2)S(=O)(=O)c2ccccc21	-13%	31	-1%	?	-3%	?
O=c1cc(-c2ccccc2)sc2nnc(-c3ccc(Cl)cc3)n12	32%	nt	nt	nt	nt	nt
Cc1ccc(Cl)cc1N1CCN(C(=O)c2ccc3nc(N4CCC(C)CC4)sc3c2)CC1	0%	nt	nt	21µM*	nt	21µM*
Cc1cc(Cn2nc(C(=O)NCc3cccc(Br)c3)cc2-c2ccccc2)on1	-16%	-58*	?	?	-2%	?
COc1ccc(CC(=O)NNS(=O)(=O)c2ccccc2[N+](=O)[O-])cc1OC	-8%	-10	11%	7%	5%	-18%
CCN(C(=O)Cn1c(=O)n(Cc2ccccc2)c(=O)c2ccccc21)c1cccc(C)c1	-5%	-24	-7%	-11%	-3%	?
Cc1oc(-c2ccc(Cl)cc2)nc1CN1CCC(C(=O)NCCCN2CCOCC2)CC1	-3%	?	22µM*	29µM*	?	?
COc1ccc(CCNC(=O)c2cnc3sc(N4CCCC4)nn3c2=O)cc1OC	-21%	nt	nt	?	nt	23µM*
COc1cccc2cc(C(=O)Oc3ccccc3)c(=O)oc12	-3%	41	-13%	23%	?	10%
O=C(COc1ccc(F)cc1)N1CCC2(CC1)NC(=O)N(c1ccccc1Cl)N2	1.4µM*	nt	nt	nt	nt	nt
Cc1ccccc1-c1cc2nc(Oc3cccc(F)c3)n(C)c(=O)c2s1	1%	-9	15%	?	-1%	?
COc1ccc(N2CC(O)=C(c3nc(-c4ccccc4)cs3)C2=N)cc1	3%	38	-11%	?	-21%	21µM*
CCc1ccc(S(=O)(=O)/N=C2\C=C(Nc3ccc(C(=O)O)cc3)C(=O)c3ccccc32)cc1	-22%	-99*	16µM*	18µM*	18µM*	23µM*
CN(CCOc1ccc(Br)cc1)C(=O)c1cc(=O)[nH]c2ccccc12	9%	nt	nt	nt	nt	nt
Cc1ccc(C2CC(C(F)(F)F)n3nc(C(=O)Nc4c(C)n(C)n(-c5ccccc5)c4=O)cc3N2)cc1 (stereo unspecified)	-27%	-7	-18%	?	-10%	?
